Bioassay records (PubChem)
Shown are actives, neighbours in structure and some others; about 3.4% of the full set was active somewhere.
HGIII-sPLA2 inh = Blocks human group III sPLA2 activity; 370,000 tested, 0.56% active; inhibition, % at 12.2 µM; Q9NZ20; AID 743126; QFRET BODIPY PC-A2 liposome hydrolysis, fluorescence;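 active means inhibition above mean plus 3 SD of compounds lying within the high and low control bounds, cut at about 19% in these data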
ADAM10 inh = inhibitors of human ADAM10; 370,000 tested, 0.62% active; O14672; inhibition, % at 7 µM; recombinant ADAM10, EDANS/DABCYL FRET peptide cleavage, 3 h;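 active means inhibition above a per-campaign cutoff equal to the mean of compounds falling between control-based bounds plus 3 SD, cut at about 20% in these data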
CendR NRP1 mod = modulators of CendR peptide binding to human neuropilin-1. O14786. FAM-RPARPAR peptide binding to NRP-1, fluorescence polarization. inhibition, % at 25 µM. 360,000 tested, 0.85% active. AID 602438;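 active means inhibition or corrected inhibition above about 18%, plus a signal ratio from 0.5 to 1.5, limit read from the data, passing the limit was not always enough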
Target sequence (O14786 whole entry, looked up): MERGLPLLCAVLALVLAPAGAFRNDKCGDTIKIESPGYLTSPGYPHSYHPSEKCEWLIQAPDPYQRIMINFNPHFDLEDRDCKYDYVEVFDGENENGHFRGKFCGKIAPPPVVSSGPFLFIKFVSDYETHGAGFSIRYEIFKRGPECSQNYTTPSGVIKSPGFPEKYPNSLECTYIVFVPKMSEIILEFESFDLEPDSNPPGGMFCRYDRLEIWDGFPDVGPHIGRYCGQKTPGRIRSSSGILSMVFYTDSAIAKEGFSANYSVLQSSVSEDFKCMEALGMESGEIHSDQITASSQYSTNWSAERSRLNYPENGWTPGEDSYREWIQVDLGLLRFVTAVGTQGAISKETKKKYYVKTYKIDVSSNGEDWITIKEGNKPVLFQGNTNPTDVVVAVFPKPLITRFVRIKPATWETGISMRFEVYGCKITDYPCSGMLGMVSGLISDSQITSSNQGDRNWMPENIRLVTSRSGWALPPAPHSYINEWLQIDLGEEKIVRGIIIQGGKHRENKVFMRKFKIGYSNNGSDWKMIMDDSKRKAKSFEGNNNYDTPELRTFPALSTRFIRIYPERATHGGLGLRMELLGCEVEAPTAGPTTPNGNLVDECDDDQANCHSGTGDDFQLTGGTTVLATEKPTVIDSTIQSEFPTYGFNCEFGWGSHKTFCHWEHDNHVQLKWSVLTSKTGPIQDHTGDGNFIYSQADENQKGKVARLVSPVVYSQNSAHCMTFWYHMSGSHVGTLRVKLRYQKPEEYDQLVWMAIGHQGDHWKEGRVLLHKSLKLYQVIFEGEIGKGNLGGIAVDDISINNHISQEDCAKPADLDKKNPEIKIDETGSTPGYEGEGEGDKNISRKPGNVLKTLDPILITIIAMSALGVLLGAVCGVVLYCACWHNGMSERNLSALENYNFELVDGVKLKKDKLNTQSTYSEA
ADAM17 inh = ADAM17 inhibition, QFRET primary screen; P78536; recombinant ADAM17, EDANS/DABCYL FRET peptide cleavage; inhibition, % at 6.95 µM; 370,000 tested, 0.83% active; AID 720648;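 active means inhibition above the mean of compounds lying between control limits plus 3 SD, set per campaign, cut at about 8.5% in these data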
proKLK7 act = activators of human kallikrein-7 zymogen. P49862. purified proKLK7, EDANS-DABCYL substrate fluorescence; 100% is mature enzyme control, 0% vehicle. activation, % at 7 µM. 370,000 tested, 0.9% active;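 active means activation above the mean of all tested compounds plus 3 SD, computed per campaign excluding outliers beyond control limits, cut at about 13% in these data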
hGIII sPLA2 conf = human GIII-sPLA2 inhibition, confirmation. shares compounds with HGIII-sPLA2 inh. inhibition, % at 12.2 µM. 2,000 tested, 34% active. recombinant hGIII-sPLA2, BODIPY PC-A2 QFRET fluorescence;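 active means mean inhibition across triplicates above the hit cutoff set in the earlier primary screen, cut at about 19% in these data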
535nm interf = counter-screen for HGIII-sPLA2 inhibitors: 535nm fluorescence interference; shares compounds with HGIII-sPLA2 inh; BODIPY FL product fluorescence interference, QFRET; inhibition, % at 12.2 µM; 2,000 tested, 8.5% active; AID 743282;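 active means average inhibition above the solvent-only control mean plus 3 SD, cut at about 6% in these data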
535nm interf DR = counter-screen for HGIII-sPLA2 inhibitors: 535nm fluorescence interference, dose response. shares compounds with HGIII-sPLA2 inh. BODIPY FL product fluorescence interference, cell-free. IC50, µM. 240 tested, under 10 active. AID 743455;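 active means IC50 at or below 10 µM; inactive means IC50 above 10 µM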
Large screens that a line does not name were inactive (follow-up assays come after a bar, where shown).

CCN1C(=O)[C@@H]2[C@@H](c3ccc(SC4CCCCC4)c(OC)c3)N3CCCC[C@@]3(C(=O)OC)[C@@H]2C1=O	none
COc1ccc(CSc2nnc(SCC(=O)Nc3ccc(S(N)(=O)=O)cc3)s2)cc1	none (no result: CendR NRP1 mod)
COc1cc(C(=O)NC2CCCCN(Cc3cccc(C(F)(F)F)c3)C2=O)cc(OC)c1OC (centres undefined)	none (no result: CendR NRP1 mod)
C1=C(c2ccc(-c3ccccc3)cc2)Nc2ncnn2C1c1ccco1 (centres undefined)	none
CN1CCN(Cc2c(O)ccc3c(=O)c(Oc4ccccc4Cl)c(C(F)(F)F)oc23)CC1	none
O=C(Nc1cccc(F)c1)OCCCN1CCC2(CCC(c3ccccc3)CC2)C1 (centres undefined)	none (no result: CendR NRP1 mod)
CCC1=NN(C(=O)c2ccccc2[N+](=O)[O-])C(O)(c2ccccc2)C1 (centres undefined)	HGIII-sPLA2 inh 23 | hGIII sPLA2 conf inactive | 535nm interf inactive
CC(C)Oc1ccc(Oc2ccc(C#C[C@H](C)N3C(=O)c4ccccc4C3=O)cc2)cn1	none (no result: CendR NRP1 mod, proKLK7 act)
Cc1ccccc1NC(=S)NC(=O)c1cncc(Br)c1	HGIII-sPLA2 inh 23 | hGIII sPLA2 conf inactive | 535nm interf inactive
CCOc1cc(CNc2ncc(-c3ccc(OC)cc3)n2C)ccc1O	HGIII-sPLA2 inh 20.1 | hGIII sPLA2 conf inactive | 535nm interf inactive
Cc1cccc(/C=N\NC(=O)c2ccc(Cl)cc2)c1O	HGIII-sPLA2 inh 37 | hGIII sPLA2 conf 22 | 535nm interf inactive
N#CCC(=O)Nc1ccc(C(=O)OCC(=O)C23CC4CC(CC(C4)C2)C3)cc1	none
CN(C)S(=O)(=O)c1cccc(NC(=S)N/N=C/c2cc(Br)ccc2O)c1	HGIII-sPLA2 inh 39 | hGIII sPLA2 conf 28 | 535nm interf 11
Cc1csc(NC(=S)NC(=O)c2ccccc2)n1	HGIII-sPLA2 inh 21 | hGIII sPLA2 conf 32 | 535nm interf inactive | 535nm interf DR inactive
O=C(NCCc1ccccc1)OCc1cn(Cc2ccc(F)c(F)c2)nn1	none (no result: CendR NRP1 mod)
Cc1cccc(/C=N/NC(=O)c2c(-c3ccccc3)noc2C)c1O	HGIII-sPLA2 inh 34 | hGIII sPLA2 conf inactive | 535nm interf inactive
CCc1ccc(C(=O)NCc2ccc(Cl)cc2)cc1	HGIII-sPLA2 inh 21 | hGIII sPLA2 conf inactive | 535nm interf inactive
CCN(CC)c1ncnc2c1ncn2[C@H]1CN(CCOC)C[C@@H](CO)O1	none
COc1ccc(Cn2cc(CN3[C@@H](C)COc4cc(Br)ccc4S3(=O)=O)nn2)cc1	none (no result: CendR NRP1 mod)
CCc1ccccc1NC(=O)CCS(=O)(=O)c1ccc(C)cc1	HGIII-sPLA2 inh 19.7 | hGIII sPLA2 conf inactive | 535nm interf inactive
Cn1c(CBr)c(C(=O)c2ccc([N+](=O)[O-])cc2)c(=O)n(C)c1=O	HGIII-sPLA2 inh 22 | hGIII sPLA2 conf inactive | 535nm interf inactive
COc1ccc(C(=O)NC(=S)NNC(=O)c2ccc(NC(=O)C(C)C)cc2)cc1	HGIII-sPLA2 inh 25.9 | hGIII sPLA2 conf 27.0 | 535nm interf inactive
COc1cccc(NC(=O)CN(C)CC(=O)Nc2ccc3c(c2)OCO3)c1	none
O=S(=O)(O)c1ccc(O)c2cc(Nc3ccccc3)ccc12	HGIII-sPLA2 inh 25 | hGIII sPLA2 conf inactive | 535nm interf inactive
O=C(COC(=O)c1ccccc1O)Nc1cccc(S(=O)(=O)NC2=NCCCCC2)c1	none
COCCCNC(=O)c1cc2c(-c3cccc(OC)c3)nn(C)c2s1	none
N=C(N)SCc1nc2ccccn2c1Br	HGIII-sPLA2 inh 29.7 | hGIII sPLA2 conf inactive | 535nm interf inactive
O=C(CN(Cc1cccs1)S(=O)(=O)c1ccc(S(=O)(=O)N2CCCCC2)cc1)Nc1ccccc1	HGIII-sPLA2 inh 21 | hGIII sPLA2 conf inactive | 535nm interf inactive
S=C(/N=c1/sccn1Cc1ccccc1)NC1CC1	HGIII-sPLA2 inh 20 | hGIII sPLA2 conf inactive | 535nm interf inactive
S=C(Nc1ccc(Oc2ccccc2)cc1)NC1CCCCC1	none
